PLK1 PBD inh: blocks phosphopeptide binding to human PLK1 polo-box domain. P53350. Plk1 PBD binding of FITC phosphopeptide, fluorescence polarization. Potency, µM, inactives show max response, negative = inhibition, actives largely listed as inhibitors. 360,000 compounds, 2.8% hits. AID 720504; further: potency means the concentration at half of the fitted maximal effect; series mostly up to about 57 µM; on the % scale 0 is the no-effect control and ±100 the full control effect; nearly all actives have a fitted effect of over 65% in size
Rango-impB inh: prevents formation of the Rango-importin beta complex. Q14974. AID 540263. Potency, µM (titrated, usually from 92.2 µM), without a hit: at the top dose inhibition of complex formation. Rango CFP/YFP FRET sensor + importin beta, 45 min. 340,000 compounds, 0.031% hits; calls by dose curve;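 further: potency means the concentration at half of the fitted maximal effect; 0% = DMSO wells and 100% = buffer wells lacking importin beta; nearly all actives have a fitted effect of over 15% in size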
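FRET biosensor Rango (snurportin 1 IBB between N-terminal EYFP and C-terminal Cerulean), 50 nM in PBS/1 mM DTT/0.02% Tween-20/0.1% BSA, preincubated 5 min RT with compound; 0.125 microM importin beta added, 45 min RT, CFP/YFP FRET ratio read.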
VDR inh: inhibitors of human vitamin D receptor; VDR-SRC2-3 peptide fluorescence polarization, 2 h; Potency, µM, for the others: max response, negative = inhibition, usual class: inhibitors; 400,000 compounds, 0.93% hits; further: potency means the concentration at half of the fitted maximal effect; on the % scale 0 is the no-effect control and ±100 the full control effect
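Reagent solutions, kept cold and dark, are dispensed first; compounds are then pinned in at 23 nl, plates briefly spun, and incubated 2 h at ambient temperature. Inhibition of VDR–SRC2-3 peptide binding is read by fluorescence polarization.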
Rango release inh: prevents RanGTP from dissociating the Rango-importin beta complex | O95149+P62826 | Biochemical FRET Rango-importin beta, RanGTP-induced dissociation | Potency, µM (titrated, usually from 46.1 µM), for inactives: at the top dose activity change, negative = inhibition | 340,000 compounds, 0.071% hits | AID 540253; calls by dose curve; further: potency means the concentration at half of the fitted maximal effect; % of control where 0% means no effect; nearly all actives have a fitted effect of over 45% in size
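Compounds sat 5 min at room temperature with 0.1 uM Rango biosensor plus 0.25 uM importin beta, then FRET pre-read. RanGTP-RCC1 (0.6 uM Ran, 2mM GTP, 0.2 uM RCC1) added for 45 min, and the CFP/YFP post-read measured blocked complex dissociation.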
PI5P4K alpha inh: PI5P4K alpha (human) kinase inhibition; max response, %; P48426; 330,000 compounds, 1.2% hits; PI5P4Kalpha enzyme, ADP-Glo luminescence, 60 min; stronger effect = lower value; active means max response of -50% or lower; inconclusive means between -30% and -50%; inactive means -30% or higher; further: value at the top dose of about 77 µM; on the % scale 0 is the no-effect control and ±100 the full control effect
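Reactions run in 0.038 M HEPES pH 7.4, 0.28 mM EGTA, 0.1% CHAPS and 5% DMSO, with PI5P4Kalpha, substrate, compound and 5 microM ATP final, one hour at room temperature. Readout is ADP-Glo luminescence.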
KAT2A inh: blocks human GCN5L2 histone acetyltransferase. Potency, µM (titrated, usually from 58.9 µM), inactives show top-dose activity change, negative = inhibition, hits mostly inhibitors. Q92830. 390,000 compounds, 0.21% hits. GCN5L2 HAT assay, ThioGlo1 CoA-SH fluorescence; further: potency means the concentration at half of the fitted maximal effect; on the % scale 0 is the no-effect control and ±100 the full control effect
Target sequence (Q92830 whole entry, looked up): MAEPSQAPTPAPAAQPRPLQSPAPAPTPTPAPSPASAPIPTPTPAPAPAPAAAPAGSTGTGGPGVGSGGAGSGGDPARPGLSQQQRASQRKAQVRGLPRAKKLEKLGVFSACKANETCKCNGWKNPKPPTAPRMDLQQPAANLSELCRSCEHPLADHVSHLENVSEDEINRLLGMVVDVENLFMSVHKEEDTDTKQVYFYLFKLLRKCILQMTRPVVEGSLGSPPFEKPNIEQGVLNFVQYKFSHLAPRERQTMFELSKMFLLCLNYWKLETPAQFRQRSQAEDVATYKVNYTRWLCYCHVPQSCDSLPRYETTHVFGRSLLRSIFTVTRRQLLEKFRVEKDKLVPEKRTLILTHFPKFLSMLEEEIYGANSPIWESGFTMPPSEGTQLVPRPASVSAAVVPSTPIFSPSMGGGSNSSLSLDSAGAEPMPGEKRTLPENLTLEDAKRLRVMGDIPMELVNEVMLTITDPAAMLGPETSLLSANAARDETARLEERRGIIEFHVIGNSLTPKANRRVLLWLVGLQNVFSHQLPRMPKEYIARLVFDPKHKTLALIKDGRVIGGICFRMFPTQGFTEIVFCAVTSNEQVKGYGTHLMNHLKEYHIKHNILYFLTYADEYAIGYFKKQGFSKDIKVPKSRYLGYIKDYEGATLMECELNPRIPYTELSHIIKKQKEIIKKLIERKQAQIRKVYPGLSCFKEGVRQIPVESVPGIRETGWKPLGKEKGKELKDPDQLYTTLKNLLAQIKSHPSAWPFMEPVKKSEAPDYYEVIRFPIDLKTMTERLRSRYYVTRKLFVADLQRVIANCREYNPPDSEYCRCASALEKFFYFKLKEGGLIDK
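Fluorescence readout, Ex340nm/Em540nm: ThioGlo1 (50uM final) reacts with free CoA thiol released as 20nM GCN5L2 acetylates H3(1-25) peptide (75uM) using acetyl-CoA (70uM). Compound and enzyme sat 15 min beforehand; 20 min room-temperature reaction.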
Starred values were filed as active, the others as inactive; ? = inconclusive; / = not tested or not shown; ! = not confirmed by another sample. Most compounds without a hit are left out; they make up all but 3.6% or so of the library. Unless noted, the call rests on the fitted dose curve; in most records, active means well fitted curve in the direction sought with a large enough effect; inconclusive means small, poorly fitted or top-dose-only effect, or another doubt; inactive means no such curve, though single readings can be large; an effect the other way counts as inactive or inconclusive.

SMILES	PLK1 PBD inh	Rango-impB inh	VDR inh	Rango release inh	PI5P4K alpha inh	KAT2A inh
O=C(Cc1cccs1)NC1CC(=O)N(c2ccccc2)C1 (stereo not drawn)	/	/	13.6%	/	/	-0.4%
Brc1ccccc1-c1nnc(CSc2nncn2-c2ccccc2)o1	26.7µM*	2.1%	-17.9%	1.9%	?	-1.1%
O=C(CSc1nnc2scc(-c3ccc(Cl)cc3)n12)Nc1ccc(F)cc1	/	/	4.9%	/	/	-4.2%
C=Cc1ccc(Cn2c(SCC(=O)N3CCN(c4ccc(F)cc4)CC3)nc3ccccc32)cc1	/	/	-13.7%	/	/	-7.0%
Nc1nc(N)c2ncc(C(=O)CCc3ccccc3)nc2n1	4.74µM*	?	?	?	?	-4.2%
CN(C)c1ccc(C(=O)C(=O)N2CCN(c3ccccc3)CC2)cc1	-3.1%	/	/	/	-12.3	/
OCCN1CCN(CC(O)COCCOc2ccc(Br)cc2)CC1 (stereo not drawn)	10.6µM*	-0.9%	17.8µM*	?	-21.9	4.1%
Cc1cc(C)n(-c2nc3cc(Cl)ccc3nc2N2CCN(c3cccc(C)c3C)CC2)n1	/	/	-13.0%	/	/	-10.5%
CCOC(=O)c1c(C)[nH]c(C)c1S(=O)(=O)NCC(=O)Nc1ccc(C)c(N(C)C)c1	/	/	20.3%	/	/	-2.5%
Nc1ccc(-c2cc(NC=O)c3ncc(-c4cccc(C(F)(F)F)c4)n3c2)cn1	-7.1%	/	/	/	-55.0*	/
CCn1c(=S)sc2nc(C)sc21	21.2µM*	-2.0%	?	5.5%	/	/
CC1=C(C(=O)OCc2ccccc2)C(c2ccccc2OS(=O)(=O)c2ccccc2[N+](=O)[O-])NC(=O)N1CCCC(=O)O (stereo not drawn)	-18.6%	-0.5%	-14.7%	0.4%	-98.6*	/
CC(C)(C)C(=O)CSc1nc2ccsc2c(=O)n1Cc1ccccc1Cl	/	/	-0.7%	/	/	-13.2%
Cc1ccc([N+](=O)[O-])cc1S(=O)(=O)N1CCC(C)CC1	37.7µM*	-0.2%	1.6%	10.9%	-2.1	-2.1%
CC1Cc2ccccc2N1c1ncnc2c1nnn2Cc1ccccc1Cl (stereo not drawn)	26.7µM*	3.5%	1.7%	18.1%	-0.4	1.9%
COc1ccc2nc(SCC(=O)Nc3cc(OC)c(OC)cc3C(=O)O)c(C)cc2c1	29.9µM*	-2.1%	-11.5%	23.5%	-1.6	2.2%
CCNC(=O)N1c2ccc(OCC)cc2C(C)=CC1(C)C	0.7%	?	-5.6%	2.06µM*	-4.7	-13.0%
COc1ccc2c(c1)C(=O)[C@@H](OC(=O)NS(=O)(=O)c1ccc(F)cc1)[C@H](c1ccc(OC)c(Br)c1)O2	/	/	-3.1%	/	/	/
Cc1sc(NC(=O)Nc2ccccc2)c(C(N)=O)c1C	-30.0%	-0.3%	89.1µM*	-5.1%	-25.6	-4.4%
Cc1c(C)c2c(OCC(=O)N3CCC(C(N)=O)CC3)cc3c(c2oc1=O)CCC(C)(C)O3	-16.8%	-0.6%	-3.4%	-15.8%	3.5	?
CCOC(=O)CNC(=O)CSc1nc(-c2ccccc2)ns1	13.4µM*	-6.3%	?	-5.0%	?	-4.0%
N#CN=c1snc(-c2ccccc2)n1-c1ccc(Br)cc1	/	/	-9.7%	/	/	/
O=c1oc2ccccc2cc1-c1nc2c(s1)CCc1ccccc1-2	15µM*	?	-11.1%	?	3.4	-21.0%
CCOc1cc(-c2ccc(OC(=O)c3ccc(C)cc3)c(OC)c2)cc(=O)c2c(C)oc(C)c12	/	/	3.9%	/	/	-13.8%
Cc1ccc(C(=O)c2ccc(C)cc2)cc1	3.7%	-0.4%	20.7%	11.7%	-5.4	-18.6%
SMILES	PLK1 PBD inh	Rango-impB inh	VDR inh	Rango release inh	PI5P4K alpha inh	KAT2A inh
Cc1cc(NC(=O)c2ocnc2C)no1	23.8µM*	-4.1%	?	-8.4%	/	-3.0%
CCOc1cc(/C=C(\C#N)c2[nH]nc(N)c2C#N)ccc1O	5.0%	?	-7.8%	?	-65.2*	-8.2%
CC(C)[C@H](NS(=O)(=O)c1ccc2c(c1)OCCO2)C(=O)OCC(=O)Nc1cc(Cl)ccc1Cl	29.9µM*	0.1%	79.4µM*	-16.3%	-7.8	-8.8%
CN(C)c1ccc(C(=O)NCc2ccc3c(c2)CCN3C(=O)c2ccccc2)cc1	/	/	6.4%	/	/	-20.2%
O=c1c2c3c(sc2nc2n1CCCCC2)CCCC3	26.7µM*	-1.5%	-16.5%	25.0%	-17.5	0.6%
Cc1sc(NC(=O)C2CCCCC2C(=O)O)c(C(N)=O)c1-c1ccc(C(C)(C)C)cc1 (stereo not drawn)	21.2µM*	-0.7%	?	2.3%	0.5	-11.7%
CCCCN(CC)c1nc(N)c(C#N)c(CC#N)c1C#N	7.3%	?	-9.5%	?	-70.9*	-7.8%
COc1ccccc1C(=O)NNC(=O)C(=O)Nc1ccc(C)c(Cl)c1	29.9µM*	?	-22.1%	-1.5%	-1.7	-11.9%
COc1cccc(C2C(C(=O)Nc3ccc(C)cc3C)=C(C)Nc3c(C(=O)Nc4cccc(C)c4)cnn32)c1OC (stereo not drawn)	/	/	8.6%	/	/	-1.0%
COc1ccc2c(C#CCCO)c(-c3ccc(S(C)(=O)=O)cc3)sc2c1	26.7µM*	?	-7.8%	0.6%	-0.7	-10.0%
CCOc1ccc2nc(Cl)c(C3CC(c4ccc(C)cc4)=NN3C(=O)CCCC(=O)O)cc2c1 (stereo not drawn)	/	/	-4.5%	/	/	-2.7%
COc1cc(-c2nn3c(Cc4ccccc4)nnc3s2)cc(OC)c1OC	26.7µM*	-0.1%	-15.2%	-13.8%	/	-14.9%
CCn1c(=O)sc2cc(NS(=O)(=O)c3ccc(F)c(C)c3)ccc21	/	/	-0.5%	/	/	-9.5%
CCS(=O)(=O)N1CC(=O)N(c2ccc(C)c(C)c2)C(C)(C(=O)NC2CCCCC2)C1 (stereo not drawn)	/	/	16.3%	/	/	-2.3%
Cc1cc(SCC(=O)N/N=C/c2ccc(O)c(O)c2O)c(C)cc1Br	5.97µM*	-4.1%	-17.6%	-1.8%	-86.9*	-29.7%
CCOC(=O)c1ccc(Cn2c(-c3ccccc3)nnc2-c2ccccc2)o1	23.8µM*	0.1%	-16.2%	-10.1%	-1.5	2.4%
